# Compound activity (PubChem BioAssay)
# Rows were chosen to be rich in hits. Some 6.6% of all compounds tested hit in one or more screens of this group.
# BoNT-A LC inh2 = BoNT A light chain protease inhibition; multiplex microsphere protease substrate cleavage, flow cytometry; inhibition, % at 10 µM; 360,000 compounds, 0.17% hits; AID 588499; also: plate controls were buffer without enzyme for full effect and enzyme alone for no effect
# Anthrax LF inh2 = blocks Bacillus anthracis lethal factor protease; multiplex microsphere protease cleavage assay, LF; inhibition, % at 10 µM; 360,000 compounds, 0.12% hits; AID 588501; also: plate controls were buffer without enzyme for full effect and enzyme alone for no effect
# GDH-TPI counter-1 = GDH-TPI coupled enzyme inhibition counter-screen; GDH-TPI coupled enzyme counterscreen, NADH absorbance; inhibition, % at 4.8 µM; 360,000 compounds, 1.2% hits; in the data active = inhibition above about 30%;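 also: 0% = DMSO wells and 100% = wells lacking the enzyme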
# Autofluor counter = flagged as autofluorescent in microsphere protease counterscreen | compound autofluorescence counterscreen, microsphere flow cytometry; active compounds read high | fluorescence intensity (concentration not given with the values) | 360,000 compounds, 3.1% hits; in the data active = fluorescence intensity above about 16000; inconclusive = no clear call, values can overlap the other calls
# FBA Mtb inh = inhibitors of M. tuberculosis fructose-bisphosphate aldolase; P9WQA3; purified M. tuberculosis FBA, fluorescence read-out; inhibition, % at 1 µM; 360,000 compounds, 2.3% hits; AID 588726; in the data active = inhibition above about 27%;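 also: 0% = vehicle and 100% = reference inhibitor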
# Target sequence (P9WQA3 whole entry, looked up): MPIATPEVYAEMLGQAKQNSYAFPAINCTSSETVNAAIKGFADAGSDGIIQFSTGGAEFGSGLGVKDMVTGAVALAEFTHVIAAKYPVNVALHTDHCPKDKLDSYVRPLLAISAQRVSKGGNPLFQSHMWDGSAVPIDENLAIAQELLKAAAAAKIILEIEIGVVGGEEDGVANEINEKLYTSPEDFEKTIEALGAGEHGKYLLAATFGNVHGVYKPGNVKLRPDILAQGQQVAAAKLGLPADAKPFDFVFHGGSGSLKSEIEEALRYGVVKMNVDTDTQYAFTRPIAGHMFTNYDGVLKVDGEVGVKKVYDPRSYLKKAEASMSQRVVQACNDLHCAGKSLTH
# BoNT-F LC inh = inhibitors of Botulinum neurotoxin F light chain protease. Multiplex microsphere protease cleavage assay, flow cytometry. inhibition, % at 10 µM. 360,000 compounds, 0.22% hits; in the data active = inhibition above about 35%, passing the limit was not always enough; inconclusive = no clear call, values can overlap the other calls; also: plate controls were buffer without enzyme for full effect and enzyme alone for no effect
# Mtb FBA inh conf = Mtb FBA inhibition, confirmed. shares compounds with FBA Mtb inh. purified M. tuberculosis FBA, fluorescence read-out. inhibition, % at 1 µM. 5,600 compounds, 78% hits. AID 651616; in the data active = inhibition above about 27%;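 also: 0% = vehicle wells and 100% = reference inhibitor wells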
# GDH-TPI counter-2 = GDH-TPI inhibition counter-screen for FBA inhibitors; shares compounds with FBA Mtb inh; GDH-TPI coupled enzyme counterscreen, fluorescence; inhibition, % at 1 µM; 5,600 compounds, 81% hits; AID 652141; in the data active = inhibition above about 10%
# Numbers without * were called inactive; i = inactive; ? = inconclusive; · = no result given; + = active, no number. Rule as the data show it, unless noted: active = inhibition above about 30%; inconclusive = no clear call, values can overlap the other calls; inactive = below that.
SMILES,BoNT-A LC inh2,Anthrax LF inh2,GDH-TPI counter-1,Autofluor counter,FBA Mtb inh,BoNT-F LC inh,Mtb FBA inh conf,GDH-TPI counter-2
Cc1ccc(-n2nc(C)c(NC(=O)COC(=O)c3ccccc3NCCO)c2C)cc1,2,-4,16,?,68*,?,80*,65*
N#Cc1c(-c2ccccc2F)cc(-c2cccnc2)nc1N,0,2,11,2484,110*,-6,-3,-4
Cc1ccc(CN2C(=O)c3ccccc3NC2c2ccccn2)cc1 (centres undefined),-1,0,-5,5493,31*,-5,63*,51*
COc1ccc(-c2c(C)oc3c(CN4CCN(C)CC4)c(O)ccc3c2=O)cc1,1,-2,20,4047,102*,1,63*,40*
Cc1ccc(S(=O)(=O)CCC(=O)OCc2cc(=O)oc3cc(C)ccc23)cc1,·,·,4,·,1,·,·,·
Cc1cc(NS(=O)(=O)c2ccc(NC(=O)CCN3C(=O)c4ccccc4C3=O)cc2)no1,0,0,-7,9805,-4,1,·,·
Cc1cc(C)nc(NC(=O)/C=C/c2ccccc2Cl)c1,0,0,8,2227,2,-5,·,·
CCCCc1cc(=O)oc2cc(OCC(=O)Nc3ccccn3)ccc12,1,-2,-5,5647,46*,3,68*,58*
COC(=O)c1oc2nc(C)cc(C)c2c1N,-416,?,16,?,69*,i,47*,40*
O=C(Nc1ccncc1)c1ccccc1Cl,-3,2,6,3164,3,9,·,·
CCOC(=O)CCc1c(C)c2ccc(OC(C)C(=O)OCC)c(C)c2oc1=O (centres undefined),2,0,21,20895*,51*,2,55*,44*
O=C(C[n+]1ccc2ccccc2c1)c1ccc2ccc3ccccc3c2c1,0,-15,·,6941,·,-9,·,·
O=C(Nc1cccc(-c2nc3ccccc3s2)c1)c1cc(-n2cnnc2)ccc1Cl,0,-2,7,4151,0,0,·,·
CC(CCN1C(Nc2ccccc2)=NC[C@@H]1C)c1ccccc1 (some centres undefined),0,2,0,3789,-3,-7,·,·
N#Cc1cc2c([nH]c1=O)CCCC2,-1,0,5,5814,68*,-8,97*,91*
COc1ccc2c(COC(=O)c3n[nH]c4ccccc34)cc(=O)oc2c1,0,-2,14,4731,35*,?,124*,107*
CC(=O)C1=C(O)C(=O)N(c2ccc(C(=O)O)cc2)C1c1ccc([N+](=O)[O-])cc1 (centres undefined),-2,1,21,3851,-2,-7,·,·
Cc1ccc(S(=O)(=O)NCCc2cn3nc(C)c(C)nc3n2)cc1C,0,2,16,5492,64*,-2,159*,159*
COc1ccc(-c2nnc(-c3ccccc3)o2)cc1OC,2,2,1,3506,31*,12,149*,107*
CNC(=O)COC(=O)/C=C/c1nc2ccccc2s1,0,3,10,3450,5,-2,·,·
CCc1cc2c(COC(=O)c3c(C)noc3C)cc(=O)oc2cc1O,0,-7,32*,4526,33*,1,85*,62*
COc1ccc(C=O)cc1CN1CCCN(Cc2ccccc2F)S1(=O)=O,-1,0,-5,4234,-4,-13,·,·
O=C(COC(=O)c1cc(Br)c(Br)s1)NCCC1=CCCCC1,-1,0,11,10924,-1,-3,·,·
O=C(CSc1nc2scc(-c3ccccc3)c2c(=O)[nH]1)Nc1ccccc1,-1,3,15,6056,33*,0,-7,-6
COC(=O)c1ccccc1NC(=O)CSc1nc2ccsc2c(=O)n1Cc1ccc(C(=O)O)cc1,0,2,-5,3419,-3,0,·,·
SMILES,BoNT-A LC inh2,Anthrax LF inh2,GDH-TPI counter-1,Autofluor counter,FBA Mtb inh,BoNT-F LC inh,Mtb FBA inh conf,GDH-TPI counter-2
Nc1ccc(Nc2nc(-c3cc4ccccc4oc3=O)cs2)cc1,0,-10,16,4555,0,-13,·,·
CCNC(=O)NC(=O)COC(=O)c1ccccc1SCC(=O)NC(=O)NCC,2,4,20,4470,79*,-10,18,8
Cc1cccc2nc(-c3cccnc3)c(NCCC(C)C)n12,0,-2,4,3523,29*,-1,+,+
COc1ccc(CCNC(=O)CSCc2ccc(C)cc2)cc1OC,0,0,-6,2741,8,-3,·,·
Cc1ccc(C=Nc2ccccc2C(=O)Nc2ccccc2)cc1,-1,0,7,2733,39*,-6,136*,103*
COc1ccccc1NC(=O)CN(c1ccccc1)S(=O)(=O)c1ccccc1,-6,-13,15,?,8,-5,·,·
C[C@@H]1CN(C(=O)c2nc3ccc(Cl)cn3c2CN2CCc3sccc3C2)C[C@H](C)O1,1,2,3,2525,1,-6,·,·
N#CCC(=O)Nc1ccc(C(=O)NCc2ccccn2)cc1,0,0,-1,3508,27*,0,114*,72*
O=C(CSc1nc2sc3c(c2c(=O)n1-c1ccccc1)CCCC3)NCc1ccco1,-1,-13,17,4174,2,-5,·,·
CCc1ccc(N2CN(Cc3cccnc3)CNC2=S)cc1,0,-3,-3,4108,3,3,·,·
Nc1nccnc1C(=O)OCC(=O)NCCc1ccc(S(N)(=O)=O)cc1,·,·,10,·,88*,·,100*,91*
CCC1=C(c2ccc(C)cc2)S(=O)(=O)N=C1N1CCC(C(=O)NCCCN2CCCCC2C)CC1 (centres undefined),2,0,-2,11381,-1,3,·,·
O=C(O)CC/C(=N/NC(=O)c1cn(-c2ccccc2)nc1-c1ccccc1)C(=O)O,0,0,2,2368,31*,2,66*,64*
O=C(NNC(=O)c1cc2ccccc2cc1O)Nc1ccc(Br)cc1,2,-4,12,5781,28*,-1,106*,91*
O=c1oc2ccccc2cc1-c1cn2cccnc2n1,0,-8,45*,10050,29*,6,+,196*
Cc1nnc(SCC(=O)N2CC(=O)Nc3ccccc32)n1-c1ccccc1,1,-1,1,4050,3,14,·,·
COc1ccc(C(=O)NNC(=S)NC(=O)/C=C/c2cccs2)cc1,-2,1,0,2129,0,-7,·,·
CCOC(=O)c1cn(C2CC2)c2c(F)c(NCCCN(C)C)c(F)cc2c1=O,0,-2,18,6068,70*,-7,134*,79*
